# Laboratory results taken from PubChem BioAssay (NCATS).
# Inconclusive results are not listed. A call without a number means that no potency is given here. Activity calls are given as the source filed them. Calls follow the shape of the dose curve; as a rule, active = well fitted curve in the direction sought with a large enough effect; inconclusive = small, poorly fitted or top-dose-only effect, or another doubt; inactive = no such curve, though single readings can be large; an effect the other way counts as inactive or inconclusive.
# Experiments:
# [1] = biological target: Aldehyde dehydrogenase, mitochondrial (Homo sapiens) (UniProt P05091); test: qHTS for Inhibitors of the Aldehyde Dehydrogenase Family (ALDH2) Primary screen (AID 2061308); also: nearly all actives have a fitted effect of over 55% in size
# [2] = biological target: Retinaldehyde dehydrogenase 3 (Homo sapiens) (UniProt P47895); test: qHTS for Inhibitors of the Aldehyde Dehydrogenase Family (ALDH1A3) Primary screen (AID 2061315)
Structure (SMILES),Potency [1],Potency [2]
O=C(O)C1CCC(C(=O)Nc2ccc([S+](=O)([O-])Nc3nccs3)cc2)CC1 (stereo not given),inactive,inactive
COC/C=C/c1cc(F)c(S(=O)(=O)N2CCN(S(=O)(=O)c3ccc4c(c3)OCCO4)CC2)cc1F,inactive,inactive
CN(C)CCCCC(=O)Nc1ccc(NC(=S)NC(=O)c2ccc(C(C)(C)C)cc2)cc1,inactive,inactive
Cc1cc2c(s1)c1cnn(Cc3c(Cl)cccc3Cl)c(=O)c1n2C,inactive,inactive
C#CCOc1ccc(-c2nnc3n2N=C(c2ccc(OC)c(OCC(C)=O)c2)CS3)cc1,inactive,inactive
Cc1cccc(-c2nnc(C)n2CCCn2ccnc2)c1[N+](=O)[O-],inactive,inactive
N#CN1CCC(NS(=O)(=O)c2cccc(C(F)(F)F)c2)CC1,inactive,inactive
CNc1oc(-c2cccc(Cl)c2)nc1C#N,inactive,inactive
CCOc1ccc(C(=O)Oc2ccc(-c3nc4ccccc4[nH]3)cc2)cc1,inactive,inactive
COc1cccc(CNc2ccc(S(=O)(=O)Nc3cccc(N4CCNCC4)c3)cc2)c1O,inactive,inactive
Cc1ccc(S(=O)(=O)Nc2cnccc2C(=O)Nc2ccc(C#N)cc2)cc1,inactive,inactive
O=S(=O)(Nc1ccc(-c2ccccc2)cc1)c1ccc(NCc2ccc(Br)cc2O)cc1,inactive,inactive
CCCn1c(-c2ccc(F)cc2)nc2c(NC(C)CN(C)C)nc(C)nc21 (stereo not given),inactive,inactive
CC(=O)N1c2ccc(S(=O)(=O)Nc3ccc(C)c(C)c3)cc2CC1C (stereo not given),inactive,inactive
C=CCc1cc(F)c(S(=O)(=O)N2CCN(S(=O)(=O)c3ccc4c(c3)OCCO4)CC2)cc1F,inactive,inactive
O=C(Nc1ccc(Cl)c(Cl)c1)Nc1nnc(Br)s1,inactive,inactive
CC(=O)O[C@@H]1CC(C)=C2[C@H]1[C@H](C)CC[C@H]2/C=C(\C)C(=O)O,inactive,inactive
OCC#CCSc1nnc(-c2cccc3ccccc23)o1,inactive,inactive
Cc1cnc(-c2ccccc2CO)nc1NCc1ccc(-c2cccnc2)cc1,inactive,inactive
CC(C)c1ccccc1-c1ncc(F)c(NCc2ccc(-c3ccn[nH]3)cc2)n1,inactive,inactive

Structure (SMILES),Potency [1],Potency [2]
Cc1ccc(S(=O)(=O)NC(N)=NCCC[C@@H](N)C(=O)Nc2cc(C(F)(F)F)ccc2Cl)cc1,inactive,inactive
O=C1CCCC2=C1[C@@]1(CCC(c3ccccc3)C1)N=C(Nc1nc3ccccc3o1)N2 (stereo not given in full),inactive,inactive
COC(=O)C1=CO[C@@H](O[C@@H]2O[C@H](CO)[C@@H](O)[C@H](O)[C@H]2O)C2C1C(=O)C[C@H]2C (stereo not given in full),inactive,inactive
O=C(Nc1ncc(-c2ccccc2)s1)c1ccc(-c2cccc([N+](=O)[O-])c2)o1,inactive,inactive
CCC(=O)NC(c1cc(Cl)c2cccnc2c1O)C1CC1 (stereo not given),inactive,inactive
O=C(Nc1ccc(Cl)c(Cl)c1)Nc1ncc(-c2ccncc2)s1,inactive,inactive
Cc1cc2c(s1)c1cnn(Cc3c(F)ccc(Cl)c3F)c(=O)c1n2C,inactive,inactive
CN1CCCC1CCNc1ncnc2ccc(-c3ccc4c(c3)OCO4)cc12 (stereo not given),inactive,inactive
O=C(OCC#CCSc1nnc(-c2cccc3ccccc23)o1)c1ccccc1,inactive,inactive
COc1ccc(OC)c(C2=Nn3c(nnc3-c3ccc(OC)c(OC)c3)SC2)c1,inactive,inactive
Oc1ccc(CNCc2ccccc2F)c2cccnc12,inactive,inactive
O=S(=O)(Nc1nccs1)c1ccc(NCc2ccccc2)cc1,inactive,inactive
O=c1c2[nH]c3ccsc3c2cnn1Cc1ccccc1F,inactive,inactive
Cc1ccsc1CNc1ncnc2ccc(-c3ccc4c(c3)OCO4)cc12,inactive,inactive
Cc1ccc(-c2ccc(=O)n(CC(=O)N(C)CCc3ccco3)n2)cc1,inactive,inactive
CC1=CC(=O)C2C(C)(C)CCC[C@]2(C)[C@H]1CC[C@H](C)CC(=O)O (stereo not given in full),inactive,inactive
CC(=O)Nc1cccc(OC2=NS(=O)(=O)c3ccccc32)c1,inactive,inactive
O=C(Nc1ccc(F)nc1)Nc1nnc(-c2ccncc2)s1,inactive,inactive
COc1cc2nc(N3CCN(C(=O)c4ccco4)C4CCCCC43)nc(N)c2cc1OC (stereo not given),inactive,inactive
N#Cc1ccccc1CCc1nc2ncc(Br)cc2[nH]1,inactive,inactive
